Compound activity from PubChem.
BAZ2B block: inhibitors of human BAZ2B bromodomain; Potency, µM (top dose mostly 114 µM), without a hit: at the top dose activity change, negative = inhibition, usual class: inhibitors; 360,000 compounds, 4.4% hits; AlphaScreen BAZ2B-H3K14Ac peptide displacement; AID 504333; also: % is scaled to controls: 0 for no effect and ±100 for the full control effect; nearly all actives have a fitted effect of over 60% in size
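Multi-concentration screen (max 110 uM) measuring displacement of acetylated histone H3 peptide from BAZ2B by AlphaScreen, using 50 nM protein, 50 nM peptide and 10 ug/mL streptavidin donor plus Ni-chelate acceptor beads.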
L3MBTL1 block: L3MBTL1 (human) inhibition | AlphaScreen L3MBTL1–H3K9me1 peptide binding | Potency, µM (series often up to 57.1 µM), for the others: at the top dose activity, negative = inhibition, hits mostly inhibitors | 230,000 compounds, 0.66% hits | AID 485360 | Q9Y468; also: % is scaled to controls: 0 for no effect and ±100 for the full control effect; nearly all actives have a fitted effect of over 60% in size
Target sequence (Q9Y468 whole entry, looked up): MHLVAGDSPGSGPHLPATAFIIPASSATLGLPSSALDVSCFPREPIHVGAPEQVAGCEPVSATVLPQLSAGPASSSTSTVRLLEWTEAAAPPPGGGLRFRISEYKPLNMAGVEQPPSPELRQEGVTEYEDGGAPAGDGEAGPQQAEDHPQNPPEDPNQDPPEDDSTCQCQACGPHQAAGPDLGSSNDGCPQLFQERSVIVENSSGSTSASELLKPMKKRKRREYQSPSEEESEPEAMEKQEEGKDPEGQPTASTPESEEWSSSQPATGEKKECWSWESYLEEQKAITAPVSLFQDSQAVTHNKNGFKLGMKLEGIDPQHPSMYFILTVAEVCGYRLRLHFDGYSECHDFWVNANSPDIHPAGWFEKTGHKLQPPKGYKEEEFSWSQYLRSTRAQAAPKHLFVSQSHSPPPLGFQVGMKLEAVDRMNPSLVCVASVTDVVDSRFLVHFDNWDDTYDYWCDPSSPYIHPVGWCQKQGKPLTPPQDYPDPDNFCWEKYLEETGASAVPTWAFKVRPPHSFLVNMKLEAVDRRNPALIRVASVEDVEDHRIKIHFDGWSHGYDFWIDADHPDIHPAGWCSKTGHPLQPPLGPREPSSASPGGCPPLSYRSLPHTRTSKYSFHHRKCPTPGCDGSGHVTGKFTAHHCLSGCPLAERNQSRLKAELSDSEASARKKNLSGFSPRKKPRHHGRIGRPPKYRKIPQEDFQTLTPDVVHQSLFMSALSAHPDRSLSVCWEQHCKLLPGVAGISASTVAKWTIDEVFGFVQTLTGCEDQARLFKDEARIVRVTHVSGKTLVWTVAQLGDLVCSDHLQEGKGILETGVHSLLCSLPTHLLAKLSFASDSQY
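First, the protein-peptide complex forms for 30 min at room temperature (L3MBTL1 50 nM, biotinylated H3K9me1 peptide 75 nM). Next, compounds are pin-transferred and incubated 30 min. Finally, AlphaScreen beads are added and read after 30 min.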
HP1b chromo inh: inhibitors of HP1-beta chromodomain binding to methylated histone tails. 390,000 compounds, 0.56% hits. Potency, µM (series often up to 114 µM), without a hit: at the top dose activity change, negative = inhibition, usual class: inhibitors. AlphaScreen HP1-beta / biotin-H3K9me3 peptide binding. P83916; also: nearly all actives have a fitted effect of over 70% in size
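HP1-beta protein (50 nM final) preincubated 30 min at room temperature with biotinylated H3(1-18)K9me3 peptide (50 nM) in PBS pH 7.4, 0.01% Tween-20, then compound added for 30 min. AlphaScreen streptavidin donor/nickel chelate acceptor beads (10 ug/mL final), 30 min dark, luminescence read.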
JMJD2A Tudor: blocks the human JMJD2A Tudor domain; O75164; AlphaScreen JMJD2A-Tudor / H3K4me3 peptide binding; Potency, µM (titrated, usually from 114 µM), for the others: at the highest dose activity change, negative = inhibition, most hits filed as inhibitors; 390,000 compounds, 4.4% hits; AID 504339; also: % is scaled to controls: 0 for no effect and ±100 for the full control effect; nearly all actives have a fitted effect of over 50% in size
PLK1 PBD block: inhibitors of human PLK1 polo-box domain binding; P53350; 360,000 compounds, 2.8% hits; AID 720504; Plk1 PBD binding of FITC phosphopeptide, fluorescence polarization; Potency, µM, inactives show max response, negative = inhibition, actives largely listed as inhibitors; also: series mostly up to about 57 µM; % is scaled to controls: 0 for no effect and ±100 for the full control effect; nearly all actives have a fitted effect of over 65% in size
VDR inhibitor: blocks the human vitamin D receptor; Potency, µM, without a hit: max response, negative = inhibition, most hits filed as inhibitors; P11473; VDR-SRC2-3 peptide fluorescence polarization, 2 h; 400,000 compounds, 0.93% hits; also: % is scaled to controls: 0 for no effect and ±100 for the full control effect
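VDR–SRC2-3 interaction, FP format. Cmpds 23 nl via pintool, brief spin, 2 h ambient incubation.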
* = called active by the depositor; ? = inconclusive; nt = no result given; ! = a repeat was not active; [ ] = dose if it differs, or a comment. In the library only some 6.9% were active in any assay of this set; here they are far more common. Calls follow the shape of the dose curve; as a rule, active = well fitted curve in the direction sought with a large enough effect; inconclusive = small, poorly fitted or top-dose-only effect, or another doubt; inactive = no such curve, though single readings can be large; an effect the other way counts as inactive or inconclusive. Potency is read from the fitted curve at half-maximal effect.

SMILES	BAZ2B block	L3MBTL1 block	HP1b chromo inh	JMJD2A Tudor	PLK1 PBD block	VDR inhibitor
CCCCCOc1ccc(Cn2c(=O)oc3ccccc32)cc1	5.6%	nt	34.6%	9.4%	nt	2.3%
Cc1cc(C(=O)Nc2cccc3c2O[C@@H](CN(C)S(C)(=O)=O)[C@H](C)CN([C@@H](C)CO)C3=O)n(C)n1	nt	-2.1%	33.3%	-8.6%	-16.4%	-8.5%
CC(C)c1ccccc1NC(=O)CNCCOc1ccccc1F	50.1µM*	nt	?	28.2µM*	2.7%	1.5%
Cc1csc(NC(=O)c2nc3nccc(C)n3n2)n1	-1.2%	7.8%	-4.5%	?	3.36µM*	-26.6%
Cc1ccc(NC(=O)CC(C)S(=O)(=O)c2ccc3c(c2)NC(=O)CO3)cc1C (stereo unspecified)	-21.1%	nt	9.6%	?	23.8µM*	-2.3%
O=C(CCN1C(=O)/C(=C/c2ccc(Cl)cc2)SC1=S)Nc1cccc(C(=O)O)c1	31.6µM*	nt	-39.0%	50.1µM*	?	-9.7%
COc1ccc(CCN(Cc2cc3ccc(C)cc3n3nnnc23)C(C)=O)cc1OC	4.5%	nt	-6.7%	11.2µM*	3.36µM*	39.8µM*
Cn1c(/C(C#N)=C/c2ccccc2Br)nc2ccccc21	9.8%	nt	40.3%	-16.7%	nt	?
CC(=O)Nc1ccc(NS(=O)(=O)c2ccc3c(c2)n(C)c(=O)n3C)cc1	79.4µM*	5.2%	49.1%	-8.2%	13.5%	17.4%
COc1ccc(S(=O)(=O)N2Cc3ccccc3CC2C(=O)Nc2cc(Cl)ccc2Cl)cc1 (stereo unspecified)	-6.6%	nt	24.6%	-3.7%	nt	0.0%
COCCCn1c2nc3ccccc3nc2c2c(=O)n(-c3ccccc3OC)cnc21	4.4%	7.7%	24.6%	-9.7%	-9.7%	7.6%
Cc1cc(/C=N/n2cnnc2)c(C)n1-c1ccc(OCc2ccc(Cl)cc2Cl)cc1	39.8µM*	nt	?	56.2µM*	-6.4%	2.3%
CCOc1cc(C(c2c(C)[nH]n(-c3ccccc3)c2=O)c2c(C)[nH]n(-c3ccccc3)c2=O)ccc1O	11.2µM*	nt	?	50.1µM*	nt	?
Cc1ccc(NS(=O)(=O)c2cc3c(cc2-c2ccccc2)NC(=O)CO3)cc1C	nt	nt	nt	-29.3%	nt	nt
CC(=O)c1cccc(NC(=O)c2ccc(C(=O)Nc3cccc(C(C)=O)c3)nc2)c1	?	5.3%	13.6%	20µM*	3.1%	13.0%
COc1ccc(C(=O)N2CCN(C(=O)c3cc(OC)c(OC)c(OC)c3)CC2)cc1	-19.0%	33.1%[11.4 µM]	5.5%	-10.8%	-7.1%	-8.5%
C=CCOc1ccc(/C=C\c2nc(O)c([N+](=O)[O-])c(=O)[nH]2)cc1OC	-30.6%	-2.3%	14.0%	-28.5%	-15.8%	?
CCCCc1cc(=O)oc2cc(C)cc(OCC(=O)NCc3ccncc3)c12	-11.4%[57.1 µM]	nt	39.5%	-10.7%	-6.7%	-9.7%
CCCn1c(NCc2cccs2)nc2ccccc21	nt	4.5%	45.5%	-14.1%	-3.1%	21.8%
O=C(C1CCC1)N1CCN(c2cccc(C(F)(F)F)c2)CC1	-2.4%	nt	54.2%	-4.2%	-3.0%	-10.6%
COc1ccc(/C=C2\SC(=O)N(CCCC(=O)Nc3ccc(C(=O)O)cc3)C2=O)cc1OC	-2.3%	nt	15.2%	-4.4%	-7.3%	-12.3%
CC(=O)Oc1ccc2c(c1OC(C)=O)OCC1(O)Cc3c(cc(OC(C)=O)c(OC(C)=O)c3OC(C)=O)C21 (stereo unspecified)	nt	nt	nt	nt	nt	-8.2%
COc1ccc(C)cc1S(=O)(=O)N1CCOCC1	7.3%	7.7%	?	-27.1%[11.4 µM]	18.9µM*	-24.8%
COCC(=O)Nc1c(C(=O)Nc2ccc3c(c2)OCO3)oc2ccccc12	-17.4%	nt	2.0%	?	29.9µM*	-19.7%
CC1CC(C)CN(c2oc(Cc3ccccc3)nc2C#N)C1 (stereo unspecified)	14.1µM*	?	?	?	1.2%	-7.3%
SMILES	BAZ2B block	L3MBTL1 block	HP1b chromo inh	JMJD2A Tudor	PLK1 PBD block	VDR inhibitor
COc1cc(OC)cc(C(=O)N2CCN(C(=O)c3ccc(-c4ccccc4)cc3)CC2)c1	-19.7%	0.7%	20.5%	-11.0%	-2.8%	-0.1%
CC(C)Cn1c(SCc2cccc(F)c2)nc2ccsc2c1=O	88.0%[57.1 µM]	nt	106.9%	96.8%	nt	7.8%
Cc1ccc(N2CCN(C(=O)CCc3c(C)nc4ncnn4c3C)CC2)c(C)c1	-14.0%	nt	23.6%	-12.1%	nt	-8.9%
Cc1cc(/C([O-])=C(/C(=S)Nc2ccccc2)[n+]2ccccc2)c(C)n1-c1ccccc1	?	nt	?	nt	-9.8%	-10.1%
CN(C)c1nc(Cl)nc2c1nc(Cl)n2C1CCCCO1 (stereo unspecified)	nt	nt	45.0%	1.4%	-2.7%	-4.7%
Fc1ccccc1-n1[nH]nnc1=S	?	nt	?	?	?	44.7µM*
O=C(CCCCCn1c(=O)c2sccc2n(CC(=O)Nc2ccccc2F)c1=O)NCc1ccc2c(c1)OCO2	2.0%	nt	16.4%	-8.9%	nt	-8.9%
CSc1ccc(C(=O)C2CCCN(Cc3cccn3-c3cccnc3)C2)cc1 (stereo unspecified)	?	-10.0%	?	44.7µM*	-7.7%	0.7%
Nc1ccc2nc(-c3cc(Cl)c(N)c(Cl)c3)[nH]c2c1	?	5.7%	?	?	23.8µM*	?
CCOC(=O)[C@@H](N)CS	nt	nt	nt	nt	nt	39.8µM*
CCC1(C)Cc2c(sc3[nH]c(=S)[nH]c(=S)c23)CO1 (stereo unspecified)	-11.5%	nt	1.6%	-23.2%	?	-24.1%
Cc1ccc2oc(=O)n(CCCOc3ccccc3Cl)c2c1	57.2%	nt	184.6%	110.3%	nt	-2.0%
COc1ccc(Br)c(C(=O)Nc2cc3c(cc2N2CCOCC2)n(C)c(=O)n3C)c1	79.4µM*	nt	6.0%	-18.8%	nt	-14.2%
COc1ccc(/C=C(\C#N)C(=O)C(C)(C)n2cncn2)cc1	?	-25.6%	11.1%	-11.1%	13.4µM*	5.2%
CC(=O)N1c2ccc(S(=O)(=O)N3CCCC(C(=O)N4CCCC(C)C4)C3)cc2CC1C (stereo unspecified)	-5.6%	nt	21.6%	-2.3%	-17.5%	0.5%
COc1cccc2cc(-c3cc(=O)oc4cc(C)c(OCC(C)=O)cc34)oc12	-22.7%	nt	17.3%	?	16.8µM*	-17.1%
Cc1c(P(=S)(c2ccccc2)c2ccccc2)[n+]2ccccc2n1Cc1ccccc1	nt	nt	nt	-17.7%	nt	nt
Cc1ccc(/C=C/C(=O)c2ccc([N+](=O)[O-])o2)cc1	-5.0%	-4.6%	-4.6%	-29.9%	-27.9%	5.62µM*
O=[N+]([O-])c1ccc(N=Nc2ccc(O)cc2O)cc1	31.6µM*	nt	15.1%	-7.5%	-3.5%	14.8%
CSc1ccc(C(=S)N2CCN(Cc3ccccc3)CC2)cc1	?	nt	-35.6%	?	21.2µM*	-18.9%
Cc1ccc(C(=O)Nc2cc3c(cc2N2CCCCC2)n(C)c(=O)n3C)cc1	-17.6%	nt	61.4%	-14.4%	-15.9%	-9.1%
Nc1ccc(C(=O)N/N=C\c2cc(N=Nc3cccc4ccccc34)ccc2O)cc1	44.7µM*	-17.0%	?	?	-6.2%	5.2%
